Records with an inconclusive call do not appear. Calls of active or inactive are those of the source. Calls come from the whole dose curve; as a rule, active = well fitted cell-killing curve with a large enough effect in the repeat runs; inconclusive = weak or mixed curves, or effect the other way; inactive = no such curve, though single readings can be large or run the other way.
Experiment: qHTS assay to identify small molecule antagonists of the progesterone receptor (PR) signaling pathway - cell viability counter screen (AID 1346798); note: nearly all actives have a fitted effect of over 50% in size
Conditions: PR-UAS-bla HEK293T viability, CellTiter-Glo luminescence, 16 h; series mostly up to 92.4 µM; activity change, negative = cytotoxicity: at the top concentration
Method in brief: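 In the same plates used for the beta-lactamase readout, cell viability of compound- and R5020-treated PR-UAS-bla HEK293T cells (16 hr, 37C) was assessed by CellTiter-Glo luminescence.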
% is set by controls: 0 for no effect and ±100 for the full control effect; potency is the fitted concentration of half-maximal effect.

| Compound | activity change, negative = cytotoxicity | Potency |
| --- | --- | --- |
| CCCCCCCC1CCC(=O)O1 (configuration not stated) | 0.263% (inactive) | – |
| CC(C)(C)c1ccc(OC2CCCCC2O)cc1 (configuration not stated) | -0.0547% (inactive) | – |
| NCc1cccc(C2CCN(C(=O)c3ccc(C#Cc4ccccc4F)o3)CC2)c1 | – | 48.6 µM (active) |
| CN(C/C=C/c1ccccc1)Cc1cccc2ccccc12 | -11.8% [at 42.5 µM] (inactive) | – |
| c1ccc(-c2nc3ccccc3[nH]2)cc1 | 7.79% (inactive) | – |
| CCN(CC)c1ccc(C=O)c(O)c1 | -15.5% (inactive) | – |
| CC(C)(C)C1=CC(=O)C(C(C)(C)C)=CC1=O | 8.4% [at 42.5 µM] (inactive) | – |
| CC(Cc1ccc(O)c(O)c1)C(C)Cc1ccc(O)c(O)c1 (configuration not stated) | 1.8% (inactive) | – |
| CC(C)c1ccc2sc3ccccc3c(=O)c2c1 | -14.4% (inactive) | – |
| CCN(CC)c1ccc(C=O)cc1 | -15.6% (inactive) | – |
| C/C(=C\c1ccc(C(=O)O)cc1)c1ccc2c(c1)C(C)(C)CCC2(C)C | -17.4% [at 42.5 µM] (inactive) | – |
| Nc1ccc(N)c([N+](=O)[O-])c1 | -16.9% (inactive) | – |
| COc1cccc(-c2ccc(/C=C\CN3CCCCCC3)cc2Cl)c1 | 19.3% (inactive) | – |
| O=C1CCCCCCCCCCCCCC1 | 6.61% (inactive) | – |
| O=C1Cc2ccccc2C1 | -6.64% (inactive) | – |
| CCOC(=O)C1=NN(c2ccc(Cl)cc2Cl)C(C)(C(=O)OCC)C1 (configuration not stated) | -13.9% (inactive) | – |
| CC(=O)N(C)C | 0.3% (inactive) | – |
| C1=CCCC1 | -1.04% (inactive) | – |
| Oc1ccc(Cl)cc1C1CCCC1 | -1.84% (inactive) | – |
| CC(C)=NNC(N)=S | – | 21.7 µM (active) |
| c1ccc(C[P+](c2ccccc2)(c2ccccc2)c2ccccc2)cc1 | 0.265% (inactive) | – |
| CCCCCc1ccc(O)cc1 | -9.39% (inactive) | – |
